Results as given in PubChem BioAssay AID1903 (Southern Research Specialized Biocontainment Screening …, 2009).
Among all 310,000 compounds or so, about 1,200 (0.39%) were called active. No rule for the calls is given here. Not all results are given here. Results with a measured potency or affinity are listed apart.

These compounds were tested against Large T antigen (Simian virus 40) (UniProt P03070) (assay: SV40 large T antigen inhibitors, biochemical (AID 1903)). Settings: SV40 large T antigen ATPase/helicase inhibition assay; at 20 µM; hits give high values.
Chain of Large T antigen (Simian virus 40) (P03070 whole entry, looked up): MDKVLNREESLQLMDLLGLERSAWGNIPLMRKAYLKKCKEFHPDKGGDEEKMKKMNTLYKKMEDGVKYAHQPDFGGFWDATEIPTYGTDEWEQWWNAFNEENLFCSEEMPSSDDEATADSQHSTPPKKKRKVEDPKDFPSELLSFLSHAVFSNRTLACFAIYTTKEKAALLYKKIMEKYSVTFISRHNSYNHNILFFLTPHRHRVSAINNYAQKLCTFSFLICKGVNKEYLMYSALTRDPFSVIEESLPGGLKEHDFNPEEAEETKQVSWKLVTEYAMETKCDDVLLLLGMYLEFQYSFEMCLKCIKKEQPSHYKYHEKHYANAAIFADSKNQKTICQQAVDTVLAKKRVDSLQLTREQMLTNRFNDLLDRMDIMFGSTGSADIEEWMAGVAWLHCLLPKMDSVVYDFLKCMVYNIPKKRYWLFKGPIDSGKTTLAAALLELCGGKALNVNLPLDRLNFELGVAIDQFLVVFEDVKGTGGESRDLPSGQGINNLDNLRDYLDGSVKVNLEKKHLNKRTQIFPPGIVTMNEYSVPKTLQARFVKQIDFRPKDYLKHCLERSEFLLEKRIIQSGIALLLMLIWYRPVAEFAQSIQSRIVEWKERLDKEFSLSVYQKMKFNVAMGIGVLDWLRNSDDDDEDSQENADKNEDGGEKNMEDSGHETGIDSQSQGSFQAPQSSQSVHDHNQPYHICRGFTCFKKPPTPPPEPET

inhibition, inactive:
Cc1cccc(N/N=C(\C#N)S(=O)(=O)C(C)(C)C)c1 8.77%
O=C(O)CCCNC(=O)Cc1ccccc1 2.55%
O=C(Cc1cccs1)NNC(=O)c1ccc(F)cc1 8.96%
Cc1cc(Nc2ccccc2Cl)c2ccccc2n1 8.12%
COc1cccc(CNc2ccc(C(=O)O)cc2)c1OCc1ccccc1 7.38%
C=CCOc1c(CNc2cccc(C(=O)O)c2)cccc1OC 9.77%
C=CCOc1ccccc1CNc1ccc2c(c1)OCCO2 25.8%
C=CCOc1ccccc1CNc1cccc(F)c1 -2.23%
C=CCOc1c(CNc2ccc(C(=O)O)cc2)cccc1OC 9.8%
COc1cccc(CNc2ccc3[nH]c(=O)[nH]c3c2)c1OCc1ccccc1Cl 37%
COc1ccc2nc(NC(=O)C3CCN(C(=O)c4ccco4)CC3)sc2c1 -5.44%
Cc1ccc(NC(=O)c2ccc(F)cc2)cc1S(=O)(=O)N1CCCCCC1 7.24%
COCCn1c(=O)[nH]c2cc(C(=O)Nc3ccc(OC)c(Cl)c3)ccc2c1=O 4.08%
O=c1c(/C=N/Nc2ccccc2)c(Sc2nnnn2-c2ccccc2)nc2ccccn12 0.84%
O=C(O)c1ccccc1N/N=C/c1c(Sc2nnnn2-c2ccccc2)nc2ccccn2c1=O 13.1%
O=C(COc1ccc([N+](=O)[O-])cc1)Nc1ccc2c(c1)nc1n2CCOC1 14.9%
Cc1ccc(C(=O)CN(Cc2ccccc2)C2=NCCS2)cc1 -1.42%
C=CCN1C(=O)/C(=N/n2cnnc2)c2ccccc21 25.4%
c1ccc2c(c1)C(=Nn1cnnc1)c1ccccc1-2 3.9%
O=C(c1ccco1)N1CCC(c2nc3c(nnn3Cc3ccc(F)cc3)c(=O)[nH]2)CC1 12.3%
Cc1ccc(NC(=O)COC(=O)CCC(=O)c2cccs2)cc1S(=O)(=O)N1CCOCC1 14.2%
CC12CC3CC(C)(C1)CC(C(O)CN1CCOCC1)(C3)C2 (stereo not given) 3.1%
COc1cc(/C=N/N=C(\N)c2nonc2N)cc(OC)c1O 36.3%
N/C(=N\N=C\c1ccc(O)cc1)c1nonc1N 23.1%
COc1ccc(/C=N/N=C(\N)c2nonc2N)cc1OC 22.7%
N/C(=N\N=C\c1cccc(O)c1)c1nonc1N 18.6%
CCOC(=O)c1c(NC(=S)N2CCN(C)CC2)sc(C)c1-c1ccccc1 9.17%
CCOC(=O)C1=C(O)C(=O)N(c2ccc(S(N)(=O)=O)cc2)C1c1ccc([N+](=O)[O-])cc1 (stereo not given) 5.61%
Cc1ccc(NC(=O)Cc2ccsc2)cc1Cl 8.34%
C=CCC(C#Cc1ccc(C)cc1)N(CC)CC (stereo not given) 2.04%
COCCNC(=O)CN(C(=O)CCC(=O)Nc1ccccn1)c1ccc(F)cc1 2.44%
N#Cc1ccccc1-c1ccccc1C(=O)N1CCCCC1 5.76%
O=C(Nc1cccc(O)c1)c1ccc2c(c1)C(=O)N(Cc1ccco1)C2=O 8.23%
Cc1cccc(C(=O)Nc2ccc(NC(=O)c3ccccc3)cc2)c1 2.43%
O=C(Nc1ccccc1O)c1ccc2c(c1)C(=O)N(N1C(=O)c3ccccc3C1=O)C2=O 5.64%
COc1cc(C(=O)Nc2ccc(C(=O)O)cc2)ccc1OC(C)=O 17.2%
COC(=O)c1ccc(NC(=O)c2ccc(OC(C)=O)c(OC)c2)cc1 4.68%
Cc1cccc(C(=O)Nc2ccc(C(=O)Nc3ccc(O)cc3)cc2)c1 8.66%
CCc1ccc(NC(=O)c2ccc3c(c2)C(=O)N(Cc2ccco2)C3=O)cc1 9.22%
O=C(Nc1ccc(O)cc1)c1ccc2c(c1)C(=O)N(Cc1ccccc1)C2=O 35.7%
CCCOC(=O)c1ccc(NC(=O)CSC2=Nc3ccccc3C3CC=NN23)cc1 (stereo not given) 7.1%
CCCCNC(=O)c1cc2c(C)cc(C)cc2[nH]1 4.47%
COc1ccc(S(=O)(=O)n2nc(-n3c(C)ccc3C)c3c(F)cccc32)cc1OC 2.54%
COc1ccc(S(=O)(=O)N2CCN(c3ccc(C)cc3C)CC2)cc1OC 7.1%
CCn1cc(C(=O)N2CCN(c3ccc(OC)cc3)CC2)c(=O)c2cc(S(=O)(=O)N3CCCCC3)ccc21 15.4%
CN1CCN(C(=O)C2CCCN(S(=O)(=O)c3ccccc3)C2)CC1 (stereo not given) 7.31%
CC1Cc2cc(/C=C3/SC(=S)N(C)C3=O)ccc2O1 (stereo not given) 0.875%
O=C(COc1ccc2c3c(c(=O)oc2c1)CCCC3)N1C[C@H]2C[C@@H](C1)c1cccc(=O)n1C2 3.64%
N#C/C(=C\c1cccnc1)C(=O)Nc1ccc(Cl)cc1 14.4%
CCN(CC)C1CC(=O)N(c2cccc(C)c2)C1=O (stereo not given) 0.27%
O=C1CC(N2CCSCC2)C(=O)N1c1cccc(Br)c1 (stereo not given) 10.7%
COC(C/C=C\[C@H](O)[C@@H](C)OCc1ccccc1)OC 2.9%
CC1(C)Cc2c(c(N3CCOCC3)nc3sc(-c4ccc(C(=O)O)o4)c(N)c23)CO1 21.9%
COC(=O)c1ccc(-c2sc3nc(N4CCOCC4)c4c(c3c2N)CC(C)(C)OC4)o1 -1.68%
COC(=O)c1ccccc1NS(=O)(=O)c1ccc(Cl)nc1 4.72%
N#CC1=C(N)OC2=C(C(=O)CCC2)C1c1cccs1 (stereo not given) 23%
O=C(NCC(c1cccnc1)N1CCN(c2ccc(F)cc2)CC1)C1CCCCC1 (stereo not given) 18.4%
O=C(NCC(c1cccnc1)N1CCN(c2ccccc2)CC1)C1CCCCC1 (stereo not given) 2.45%
CCN(c1ccccc1)c1nc2ccsc2c(=O)s1 3.95%
COc1ccc(S(=O)(=O)N2CC=C(C(=O)Nc3ccc(NC(C)=O)cc3)CC2)cc1 8.65%
COc1ccc(N(CC(=O)NCCC2=CCCCC2)S(C)(=O)=O)cc1 1.47%
NS(=O)(=O)c1ccc(NC(=O)COC(=O)COc2ccccc2)cc1 3.76%
CCCc1nnc(NC(=O)C(C)N2C(=O)C3C4C=CC(C4)C3C2=O)s1 (stereo not given) 4.05%
c1ccc(-c2nnnn2-c2ccccc2)cc1 12.4%
Cc1ccc(-c2nnnn2-c2ccc(C)cc2)cc1 -0.57%
c1ccc(-n2nnnc2Cc2nnnn2-c2ccccc2)cc1 -7.53%
Cc1ccc(-n2nnnc2C(Cl)c2nnnn2-c2ccc(C)cc2)cc1 7.23%
COc1cc(OC)cc(C(=O)N[C@H](C(=O)Nc2cccc(S(=O)(=O)N3CCCC3)c2)C(C)C)c1 11.5%
O=C(Nc1cccc(-c2cn3c(n2)SCC3)c1)c1ccc(Br)o1 7.7%
COc1ccccc1OCCC(=O)NCc1ccc2c(c1)OCO2 8.06%
Cc1[nH]c2ccccc2c1C(=O)COC(=O)c1cccc(S(=O)(=O)N2CCCCC2)c1 7.32%
CC(=O)Nc1ccc(N/C=C2/CCCC2=O)cc1 16.2%
Cc1ccc(N/C=C2\CCCCC2=O)c(C)c1 8.76%
Cc1ccccc1NC(=S)NCc1ccccc1 7.25%
CCOC(=O)c1cccc(Nc2nc(-c3cccnc3)nc3ccccc23)c1 6.16%
COc1ccc(CNC(=O)CSc2nnc(C)c(=O)[nH]2)cc1 8.06%
O=C1CC(Nc2ccccc2)C(=O)N1c1ccc(N2CCOCC2)cc1 (stereo not given) 6.8%
O=C1CC(Nc2ccc(N3CCOCC3)cc2)C(=O)N1c1ccccc1 (stereo not given) 21.4%
S=c1[nH]nc(C2CCCCC2)n1/N=C/c1ccc(Br)cc1 0.57%
CCOc1cc(CNCCO)cc(Br)c1OCc1cccs1 10.3%
CCN(CC)S(=O)(=O)c1ccc(NC(=O)c2cnccn2)cc1 19.6%
CCN(C(=O)CN1CCN(c2ccccc2)CC1)c1c(N)n(Cc2ccccc2)c(=O)[nH]c1=O 14.1%
CCN(C(=O)CN1CCN(c2ccc(OC)cc2)CC1)c1c(N)n(Cc2ccccc2)c(=O)[nH]c1=O 21.5%
Cc1ccc(C(=O)N/C(=C\c2ccc3c(c2)OCO3)C(=O)Nc2ccc(C(=O)O)cc2)cc1 1.87%
COCCN(C(=O)COC(=O)c1cc2c(s1)CCCC2)c1c(N)n(Cc2ccccc2)c(=O)[nH]c1=O 4.52%
CCC1CCc2sc(C(=O)OCC(=O)N(CCOC)c3c(N)n(Cc4ccccc4)c(=O)[nH]c3=O)cc2C1 (stereo not given) 16.3%
CCN1/C(=C2/SC(=S)N(NC(C)=O)C2=O)Sc2ccccc21 0.32%
Cc1ccc(-n2cc(CNCC3CC(=O)N(C4CC4)C3)c(-c3cccc(C)c3)n2)cc1 (stereo not given) 4.43%
CCOc1ccc(N=Cc2ccc3ccccc3c2)cc1 21.9%
O/N=C/c1ccc2ccccc2c1 70.8%
COc1ccc(S(=O)(=O)N(C)c2ccc(OC(=O)C(C)Oc3ccc(F)cc3)cc2)cc1 (stereo not given) 13%
N/C(=N\N=C\c1ccc2c(c1)OCO2)c1nonc1N 7.74%
Cc1cc(=O)oc2c(CN3CCCC3)c(O)ccc12 4.61%
Cc1cc(=O)oc2c(CN(CC(C)C)CC(C)C)c(O)ccc12 15.8%
COc1ccc(CCN2C(=NC(=O)CC(C)C)SC3CS(=O)(=O)CC32)cc1 (stereo not given) 0.43%
